# Data as given in article PMC11574364.
# Key:
# Experiment in all cases: protein domain microarray probed with biotinylated miRNA; Domain array: 20 mM Tris-HCl pH 7.4, 200 mM KCl, 0.2 mM EDTA, 0.05% NP40, 2 ug/ul heparin, overnight 4 C. ORF array: PBS pH 7.0 with RNase inhibitor, 100 ng RNA; high values mean tight binding
# Conditions in all cases: ssRNA
# [1] = molecular target: T1, hnRNP-M(3) (Homo sapiens, UniProt P52272)
# T1 sequence: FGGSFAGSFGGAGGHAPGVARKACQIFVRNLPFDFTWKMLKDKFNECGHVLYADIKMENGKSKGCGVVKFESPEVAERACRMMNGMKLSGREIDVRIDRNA
# [2] = molecular target: T2, NONO (Homo sapiens, UniProt Q15233)
# T2 sequence: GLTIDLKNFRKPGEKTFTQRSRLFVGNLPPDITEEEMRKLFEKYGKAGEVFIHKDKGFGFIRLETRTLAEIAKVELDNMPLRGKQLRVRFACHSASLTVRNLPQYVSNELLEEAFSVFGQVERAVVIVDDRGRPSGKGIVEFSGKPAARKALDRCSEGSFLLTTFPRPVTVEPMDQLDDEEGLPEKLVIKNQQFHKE
# [3] = molecular target: HNRNPCL3/4 (Homo sapiens, UniProt O60812)
# HNRNPCL3/4, sequence (O60812 1-110): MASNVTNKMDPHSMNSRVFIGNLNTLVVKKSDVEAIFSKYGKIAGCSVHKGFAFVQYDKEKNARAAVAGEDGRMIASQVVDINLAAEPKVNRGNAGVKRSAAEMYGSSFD
# [4] = molecular target: ELAVL3 (Homo sapiens, UniProt Q14576)
# ELAVL3, sequence (Q14576 20-367): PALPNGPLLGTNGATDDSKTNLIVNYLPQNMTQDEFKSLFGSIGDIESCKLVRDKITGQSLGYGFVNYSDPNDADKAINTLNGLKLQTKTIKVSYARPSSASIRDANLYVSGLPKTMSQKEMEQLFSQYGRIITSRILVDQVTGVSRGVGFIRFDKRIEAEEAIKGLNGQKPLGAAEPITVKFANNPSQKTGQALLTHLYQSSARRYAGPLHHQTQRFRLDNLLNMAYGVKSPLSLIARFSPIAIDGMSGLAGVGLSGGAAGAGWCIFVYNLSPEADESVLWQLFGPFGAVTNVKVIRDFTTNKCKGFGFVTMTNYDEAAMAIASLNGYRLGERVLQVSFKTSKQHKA
# [5] = molecular target: CPSF6 (Homo sapiens, UniProt Q16630)
# CPSF6, sequence (Q16630 60-180): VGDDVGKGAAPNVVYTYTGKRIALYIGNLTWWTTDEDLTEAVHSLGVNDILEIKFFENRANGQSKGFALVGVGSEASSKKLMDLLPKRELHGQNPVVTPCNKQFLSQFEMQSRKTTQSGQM
# [6] = molecular target: hnRNP-CL1 (Homo sapiens, UniProt O60812)
# hnRNP-CL1, sequence (O60812 1-110): as the sequence (O60812 1-110) above
# [7] = molecular target: EIF4B (Homo sapiens, UniProt P23588)
# EIF4B, sequence (P23588 75-190): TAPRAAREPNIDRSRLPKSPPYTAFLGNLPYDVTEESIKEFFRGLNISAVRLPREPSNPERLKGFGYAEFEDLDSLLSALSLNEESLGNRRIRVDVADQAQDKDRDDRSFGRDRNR
# [8] = molecular target: T3, NSAP1 (Homo sapiens, UniProt O60506)
# T3 sequence: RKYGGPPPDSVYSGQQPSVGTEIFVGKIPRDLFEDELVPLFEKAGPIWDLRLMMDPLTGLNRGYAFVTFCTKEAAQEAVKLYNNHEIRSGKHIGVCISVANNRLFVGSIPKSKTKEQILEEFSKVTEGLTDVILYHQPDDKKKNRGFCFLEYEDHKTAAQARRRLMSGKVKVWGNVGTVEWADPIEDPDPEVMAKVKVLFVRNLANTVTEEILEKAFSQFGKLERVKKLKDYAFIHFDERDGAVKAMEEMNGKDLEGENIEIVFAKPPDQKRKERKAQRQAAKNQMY
# [9] = molecular target: T4, DAZ2/3 (Homo sapiens, UniProt Q9NR90)
# T4 sequence: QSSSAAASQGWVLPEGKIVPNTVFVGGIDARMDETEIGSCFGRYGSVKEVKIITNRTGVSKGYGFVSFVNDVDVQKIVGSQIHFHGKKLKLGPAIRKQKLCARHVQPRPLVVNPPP
# [10] = molecular target: T5, HTF9C (Homo sapiens, UniProt Q8IZ69)
# T5 sequence: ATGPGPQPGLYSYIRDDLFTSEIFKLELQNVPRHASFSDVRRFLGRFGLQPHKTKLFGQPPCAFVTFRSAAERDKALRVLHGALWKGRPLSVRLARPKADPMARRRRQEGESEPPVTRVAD
Sequence,binding signal [1] [fluorescence intensity],binding signal [2] [fluorescence intensity],binding signal [3] [fluorescence intensity],binding signal [4] [fluorescence intensity],binding signal [5] [fluorescence intensity],binding signal [6] [fluorescence intensity],binding signal [7] [fluorescence intensity],binding signal [8] [fluorescence intensity],binding signal [9] [fluorescence intensity],binding signal [10] [fluorescence intensity]
UGAGGUAGUAGGUUGUAUAGUU,22.8 ± 3.08,20.7 ± 2.69,22.3 ± 2.99,476 ± 12.5,23 ± 8.56,31.8 ± 10.7,883 ± 50,755 ± 86.6,37.8 ± 6.41,–
CAGUGCAAUGAUGAAAGGGCAU,37.9 ± 1.35,–,29.9 ± 0.976,868 ± 33.5,39.2 ± 6.51,23 ± 5.29,1810 ± 123,398 ± 6.14,70.6 ± 0.849,52.8 ± 3.39
UGAGGUAGUAGGUUGUAUGGUU,78.7 ± 6.91,41.2 ± 0.665,34.6 ± 6.43,1020 ± 53.3,26.1 ± 6.17,43.3 ± 2.77,2140 ± 29.2,1830 ± 24.4,151 ± 11.5,104.2 ± 0.884
UAGCUUAUCAGACUGAUGUUGA,20.6 ± 3.13,–,22.52 ± 0.0849,508 ± 14.6,36.4 ± 14.3,–,24.6 ± 5.08,42.1 ± 2.96,153 ± 9.91,–
AGAGGUAGUAGGUUGCAUAGUU,68.4 ± 19.5,26.1 ± 4.07,–,1430 ± 30.2,–,–,3250 ± 198,1900 ± 59.9,260 ± 18.7,78 ± 2.68
UGAGGUAGUAGGUUGUGUGGUU,112 ± 17.8,62.6 ± 1.97,36.4 ± 6.48,1280 ± 96.1,32.1 ± 8.4,77.6 ± 17.1,2502 ± 2.61,1770 ± 45.4,288 ± 6.91,182 ± 12.4
